Assay outcomes (PubChem)
M1 antagonist: blocks the rat M1 muscarinic receptor response to acetylcholine. P08482. CHO-M1 cells, Fluo-4 calcium, ACh EC80 antagonist mode; hits give low values. B-score at 10 µM. 3.4% of 64,000 active;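 active = calcium fluorescence response, raw or row-and-column corrected B-score, differing from the plate sample mean either way at a set confidence level, mostly lower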
Target sequence (P08482 whole entry, looked up): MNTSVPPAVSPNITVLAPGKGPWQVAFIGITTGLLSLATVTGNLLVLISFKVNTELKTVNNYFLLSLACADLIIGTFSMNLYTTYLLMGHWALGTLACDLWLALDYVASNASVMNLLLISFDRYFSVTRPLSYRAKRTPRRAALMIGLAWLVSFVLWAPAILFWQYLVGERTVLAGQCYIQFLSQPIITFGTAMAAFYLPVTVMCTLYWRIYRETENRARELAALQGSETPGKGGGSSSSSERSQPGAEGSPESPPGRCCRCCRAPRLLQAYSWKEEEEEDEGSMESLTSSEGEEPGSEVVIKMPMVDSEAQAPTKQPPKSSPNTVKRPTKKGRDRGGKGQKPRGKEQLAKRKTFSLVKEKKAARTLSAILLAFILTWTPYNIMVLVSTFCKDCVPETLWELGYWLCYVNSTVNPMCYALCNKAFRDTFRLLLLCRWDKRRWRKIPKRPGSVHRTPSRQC
MKP-1 inh: human dual specificity phosphatase 1 inhibition; P28562; recombinant MKP-1, OMFP hydrolysis fluorescence; inhibition, %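 (compounds tested at a single concentration somewhere between 10 and 100 µM)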; 0.15% of 65,000 active;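 active = inhibition above about 50%, limit read from the data; inconclusive = inhibition over screen mean plus 3 SD, below that limit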;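 note: 0% = DMSO max control wells and 100% = wells with enzyme stopped by NaOH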
M1 agonist: agonists of M1 muscarinic receptor. CHO-M1 cells, Fluo-4 calcium fluorescence, agonist mode; hits give high values. B-score at 10 µM. 3% of 64,000 active. AID 626;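 active = fluorescence rise, raw or as B-score row- and column-corrected plate score, outside the 99.7% band of its plate's samples, either direction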
MMP-13 inhibitor: blocks human MMP13 activity; MMP-13 fTHP FRET cleavage, Mca fluorescence; inhibition, % at 4 µM; 0.07% of 65,000 active;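 active = inhibition above the mean of compound-free control plate wells plus 3 SD, cut at about 14% in these data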;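 note: 0% = DMSO wells and 100% = wells with reference MMP-13 inhibitor after basal subtraction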
Hsp90 block: displaces geldanamycin probe from tumor Hsp90; P07900; NCI-N417 lysate Hsp90, Cy3B-geldanamycin FP displacement; inhibition, % at 30 µM; 0.35% of 64,000 active; AID 429;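 active = inhibition above 50%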;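 note: 0% = tracer plus lysate wells and 100% = tracer alone without lysate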
Cdc25B inh: inhibitors of human Cdc25B phosphatase. 0.1% of 65,000 active. recombinant Cdc25B, OMFP fluorescence Ex485/Em525. P30305. inhibition, %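 (compounds tested at 10 µM final in the well)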; in the data active = inhibition above about 50%
M1 ag confirm: confirmation of rat M1 muscarinic receptor agonists. 19% of 1,700 active. shares compounds with M1 agonist. CHO-M1 cells, Fluo-4 calcium fluorescence, agonist mode; actives lie on both sides. fluorescence change (max-min) at 10 µM. AID 1488;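 active = fluorescence change differs from the solvent-only DMSO control mean at a set confidence level in both duplicate runs; inconclusive = differs from solvent-only control mean in just one of two runs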;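 note: an EC20 dose of acetylcholine follows compound addition during the same imaging run; raw fluorescence intensity difference in instrument units with no normalization to controls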
M4 agonist ctr: counter-screen for M1 agonists: activity at rat M4 receptor; shares compounds with M1 agonist; fluorescence change (max-min) at 10 µM; CHO M4/Gqi5 cells, Fluo-4 calcium fluorescence, agonist mode; actives lie on both sides; AID 1741; 9% of 1,700 active;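 active = fluorescence change differing from the plate's solvent-only control wells at 99.7% confidence in both duplicates, whether higher or lower; inconclusive = differs from solvent controls in only one of two duplicates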
* = called active by the depositor; ? = inconclusive; / = no result given. Sampled rows, rich in hits. Any-hit rate of the full collection: about 6.1%.

SMILES	M1 antagonist	MKP-1 inh	M1 agonist	MMP-13 inhibitor	Hsp90 block	Cdc25B inh	M1 ag confirm	M4 agonist ctr
O=c1c2ccccc2c(C=NC2CCS(=O)(=O)C2)c(O)n1-c1ccccc1 (configuration not stated)	0.076	-10	-0.65	0	-4	-9	/	/
CCOc1ccc2nc(N3CCC(C(=O)N4CCN(c5ncccn5)CC4)CC3)sc2c1	0.31	19	-0.52	-9	1	-7	/	/
CCCCCn1c(N)c(C#N)c2nc3ccccc3nc21	-0.41	23	0.56	-326	-5	-6	/	/
CCC(c1nnnn1Cc1ccco1)N(Cc1cc2cc(C)cc(C)c2[nH]c1=O)CC1CCCO1 (configuration not stated)	0.13	35	-0.56	-11	-6	-5	/	/
CCCCOc1ccc(C2C3CN(C(=O)OCC)CC=C3C(C#N)=C(N)C2(C#N)C#N)cc1OC (configuration not stated)	0.044	8	-0.63	-3	-8	4	/	/
Cn1cc(CNC(=O)C2c3ccccc3Oc3ccccc32)cn1	2.3	2	-0.87	4	-2	-11	/	/
O=C(NCCN1CCN(c2ccccc2F)CC1)c1cccn2c(=O)c3ccccc3nc12	-1.2	29	6.7*	-5	-2	-10	29	12
COc1ccc(OC)c(NC(=O)c2nnn(Cc3ccccc3C)c2N)c1	0.047	7	-0.43	3	-5	-13	/	/
Cc1ccccc1OCc1nc2ccccc2c(=O)n1NC(=O)c1ccco1	0.5	0	-0.099	2	-3	1	/	/
CCn1c(C)nc2cc(C(=O)OC(C(F)(F)C(F)F)C(F)(F)C(F)F)ccc21	-0.79*	31	11*	-4	-1	-12	2.8	-51
O=C(Nc1ccc2c(c1)OCO2)C1CCCN(S(=O)(=O)Cc2ccccc2)C1 (configuration not stated)	-2.5*	-22	3.9*	1	8	-7	5.3	-24
Cc1ccccc1OCC(=O)Nc1cccc(NC(=O)c2ccco2)c1	0.54	-5	7*	6	-1	-6	?	?
CCC(C)(C)NC(=O)C(c1ccco1)N(C(=O)Cn1nnc2ccccc21)c1ccc2c(c1)OCO2 (configuration not stated)	-0.43	-1	17*	-4	1	-1	-32*	?
COc1cc(NS(=O)(=O)c2ccc(F)c(C#N)c2)c2ncccc2c1	/	/	/	/	-4	/	/	/
COCCn1nnnc1C(c1cccc(OC)c1OC)N1CCN(C2CCCCC2)CC1 (configuration not stated)	0.42	-12	18*	4	-2	-8	?	-51
O=C(CC(NS(=O)(=O)c1ccc(Cl)cc1)c1ccco1)NCc1ccco1 (configuration not stated)	0.018	-10	-2.9*	-15	-2	-5	?	-55
COc1cc(C(=O)Nc2nccs2)c(Br)c(OC)c1OC	-0.65	9	2.9*	0	-9	-5	-11	-41
CC(C)CCn1c(SCC(=O)OCn2nnc3ccccc3c2=O)nc2ccccc2c1=O	-0.044	21	3.7*	-4	-3	-6	-11	-39
COc1ccc(-c2cc(C(=O)N3CCN(c4ccccn4)CC3)c3ccccc3n2)cc1	-0.89	35	1.7	-18	3	-1	/	/
Cc1cc2c(N3CCCCC3C)ncnc2s1 (configuration not stated)	-0.93	2	3.5*	-4	1	3	-7.6	-34
CC(C)(C)OC(=O)N1CCC[C@H]1C(=O)NCC1CCC(C(=O)O)CC1 (some centres not stated)	-0.087	-31	0.05	-4	-2	0	/	/
Cc1cccc(C(CC(=O)N2CCCC2)c2ccccc2)c1O (configuration not stated)	0.038	-12	4.1*	2	2	-25	4.1	-2.5
Brc1cccc(C2CC(c3ccccc3)n3nnnc3N2)c1 (configuration not stated)	-0.55	14	-0.27	3	1	-11	/	/
CCOC(=O)Cc1csc(SCC(=O)c2c(N)n(CC(C)C)c(=O)n(C)c2=O)n1	-2.9*	-7	8.9*	1	-3	-6	-2.6	14
Cc1nc(SCC(=O)NCc2ccco2)c2c(C)c(C)sc2n1	0.11	0	11*	-3	-11	4	-10	-43
SMILES	M1 antagonist	MKP-1 inh	M1 agonist	MMP-13 inhibitor	Hsp90 block	Cdc25B inh	M1 ag confirm	M4 agonist ctr
Cc1cc(NC(=O)CS(=O)(=O)c2cn(Cc3ccc(F)cc3)c3ccccc23)no1	0.54	15	0.11	6	-6	-15	/	/
COc1ccc(OC)c(C(C)NC=O)c1 (configuration not stated)	0.38	-2	-0.34	4	-4	-13	/	/
N#Cc1c(NC(=O)c2nc3ncccn3n2)sc2c1CCCCC2	0.11	0	-1.8*	7	-14	-10	?	-40
O=C1CC(c2ccncc2)c2cc3c(cc2N1)OCO3 (configuration not stated)	0.073	-4	2.4*	4	-6	-37	-8.1	?
COc1ccc(CCNC(=O)COC(=O)c2ccco2)cc1OC	-0.74	-17	0.056	1	-2	-21	/	/
COc1ccc(NC(=O)CC2Oc3ccc(C)cc3NC2=O)cc1 (configuration not stated)	0.2	-1	-0.44	2	0	-8	/	/
CCOP(=O)(c1ccc(N(C)C)cc1)C(O)c1c(Cl)cccc1Cl (configuration not stated)	0.59	-3	8*	-4	-6	2	?	-53
CCOc1ncccc1C(=O)Nc1ccc(Cl)cc1	0.085	-8	0.52	-8	-3	-8	/	/
O=C(CS(=O)(=O)c1c[nH]c2ccccc12)Nc1ccc2c(c1)OCCO2	0.052	/	3.2*	-2	/	/	-11	-41
CCOC(=O)c1ccc(NC(=O)Nc2ccc(OC)c(OC)c2)cc1	-0.44	-2	7.3*	2	0	-9	-22*	?
CCCc1nc2ccccc2n2cc3c(=O)n(C)c(=O)n(C)c3c12	-0.35	-5	-0.52	1	-7	0	/	/
COc1ccccc1C1/C(=C(/O)c2ccccc2)C(=O)C(=O)N1CC(C)O (configuration not stated)	0.029	15	0.47	12	-1	-1	/	/
COc1ccc2c(c1OC)C(=O)N(c1cccc(C)c1)C2=O	0.83	-2	-0.15	0	-3	1	/	/
Cc1ccccc1-n1nc(C)c2cc(C(=O)NCc3cccnc3)sc21	-0.36	4	-0.11	-18	-5	3	/	/
Cc1cccc(-c2noc(CCC(=O)Nc3ccccc3)n2)c1	-0.65	-20	0.59	-2	-1	-13	/	/
